# Results reported in the supplement of paper PMC9135407.
# Where “and” joins values, the source holds several entries; their conditions need not be identical. Identical values can stand only once. Counter-ions that a name gives are not always drawn. Screen size: about 5,800 compounds; about 620 (11%) showed activity. This is one part of a sample in which actives are shown more often than they occur. A number with no mark means an inactive call.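 Rule for the calls: active = score above a cut-off or among the top three wells of a plate; in these data no inactive exceeds 0.85.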
# Test system: primary human hepatic stellate cells (donor 1)
# Assay: scaled lipid accumulation score (0 = DMSO-like, 1 = nortriptyline-like); higher = stronger HSC inactivation (lipid re-accumulation), active = hit call of the paper
# Conditions: 48 h
# [1] = library stock concentration: 10 mM
# [2] = library stock concentration: 1 mM
# [3] = library stock concentration: 3.33 mM
# [4] = library stock concentration: 80 uM
# [5] = library stock concentration: 400 uM
# [6] = library stock concentration: 2 mM
# [7] = library stock concentration: 6.2 mM
# [8] = library stock concentration: 5.1 mM
# [9] = library stock concentration: 13.5 mM
compound,measurement,setting,value
CC1(C)S[C@@H]2[C@H](/N=C/N3CCCCCC3)C(=O)N2[C@H]1C(=O)O,scaled lipid accumulation score,[1],≤ 0
CCCCC[C@@](C)(O)/C=C/[C@H]1C=CC(=O)[C@@H]1C/C=C\CCCC(=O)O [15(R)-15-methyl Prostaglandin A2],scaled lipid accumulation score,[2],≤ 0
"CCCCc1c(-c2ccc(O)cc2)[nH]c2nccnc12 [Aloisine A, RP107]",scaled lipid accumulation score,[3],≤ 0
O=C(O)COc1cccc(-c2ocnc2-c2nc(-c3ccccc3)c(-c3ccccc3)o2)c1,scaled lipid accumulation score,[1],≤ -0.006
O=C(O)C=CC(=O)O.OCCOCCN1CCN(C2=Nc3ccccc3Sc3ccccc32)CC1.OCCOCCN1CCN(C2=Nc3ccccc3Sc3ccccc32)CC1 [Quetiapine Fumarate],scaled lipid accumulation score,[1],1.06 (active)
CN1CCN(C2=Nc3ccccc3Sc3ccc(Cl)cc32)CC1 [Clothiapine],scaled lipid accumulation score,library stock concentration: 5.8 mM,0.413
OCCOCCN1CCN(C2=Nc3ccccc3Sc3ccccc32)CC1 [Quetiapine],scaled lipid accumulation score,library stock concentration: 5.2 mM,≤ 0
OCCOCCN1CCN(C2=Nc3ccccc3Sc3ccccc32)CC1,scaled lipid accumulation score,[1],0.251
OCCOCCN1CCN(C2=Nc3ccccc3Sc3ccccc32)CC1 [Quetiapine Fumarate],scaled lipid accumulation score,[3],0.061
OCCOCCN1CCN(C2=Nc3ccccc3Sc3ccccc32)CC1 [Quetiapine fumarate],scaled lipid accumulation score,library stock concentration: 2.3 mM,0.28
CCCCC[C@@H](O)/C=C/[C@H]1C(=O)C[C@H](O)[C@@H]1C/C=C\CCCC(=O)O [15(R)-Prostaglandin D2],scaled lipid accumulation score,[2],≤ 0
O=C([O-])[C@H]1/C(=C/CO)O[C@@H]2CC(=O)N21.[Li+] [Clavulanate lithium],scaled lipid accumulation score,library stock concentration: 9.7 mM,≤ 0
CCS(=O)(=O)Nc1ccc2[nH]c(O)c(C(=Nc3ccc(CN4CCCCC4)cc3)c3ccccc3)c2c1 [Hesperadin],scaled lipid accumulation score,[3],≤ 0
same,scaled lipid accumulation score,[1],0.147
Cl.N=C(N)NCCC[C@H](N)C(=O)O,scaled lipid accumulation score,[1],≤ 0
O=S(=O)(O)Oc1ccc(C(c2ccc(OS(=O)(=O)O)cc2)c2ccccn2)cc1 [Sodium Picosulfate],scaled lipid accumulation score,[3],≤ 0
same,scaled lipid accumulation score,[1],≤ -0.001
Cc1ccc(C(=O)Nc2cccc(C(F)(F)F)c2)cc1Nc1nc(-c2cccnc2)nc2c1cnn2C [listing 1 of 2 here],scaled lipid accumulation score,[4],≤ -0.016
same,scaled lipid accumulation score,[5],≤ -0.016
same,scaled lipid accumulation score,[6],≤ -0.016
same,scaled lipid accumulation score,[1],0.726
Cc1ccc(C(=O)Nc2cccc(C(F)(F)F)c2)cc1Nc1cncc(C(N)=O)c1,scaled lipid accumulation score,[4],≤ 0
same,scaled lipid accumulation score,[5],0.035
same,scaled lipid accumulation score,[6],≤ 0
same,scaled lipid accumulation score,[1],0.142
Cc1ccc(C(=O)Nc2cccc(C(F)(F)F)c2)cc1Nc1nc(-c2cccnc2)nc2c1cnn2C [listing 2 of 2 here],scaled lipid accumulation score,[3],0.942 (active)
same,scaled lipid accumulation score,[1],0.959 (active)
"Nc1ncnc2c1ncn2[C@@H]1O[C@H](COP(=O)(O)CP(=O)(O)OP(=O)(O)O)[C@H](O)C1O (stereo partly drawn) [alpha,beta-Methylene adenosine 5'-triphosphate dilithium]",scaled lipid accumulation score,[1],0.242
CCCCC/C=C\C/C=C\C/C=C\C/C=C\CCCC(=O)S[C@H](COCCCCCCCCCCCCCCCC)COP(=O)([O-])OCC[N+](C)(C)C [Arachidonoyl thio-PC],scaled lipid accumulation score,[2],≤ 0
CC(C=CC(=O)NO)=CC(C)C(=O)c1ccc(N(C)C)cc1 (stereo not given) [Trichostatin A (TSA)],scaled lipid accumulation score,[3],0.515
same,scaled lipid accumulation score,[1],0.663
CC(/C=C/C(=O)NO)=C\[C@@H](C)C(=O)c1ccc(N(C)C)cc1 [Trichostatin-A],scaled lipid accumulation score,library stock concentration: 16.5 mM,0.589
CC(/C=C/C(=O)NO)=C\[C@@H](C)C(=O)c1ccc(N(C)C)cc1 [Trichostatin A],scaled lipid accumulation score,[2],0.793 (active)
CCCSc1nc(N[C@@H]2C[C@H]2c2ccc(F)c(F)c2)c2nnn([C@@H]3C[C@H](OCCO)[C@@H](O)[C@H]3O)c2n1 [Ticagrelor],scaled lipid accumulation score,[3],≤ 0
same,scaled lipid accumulation score,[1],0.193
CSc1nc(N)c2ncn([C@@H]3O[C@H](COP(=O)(O)OP(=O)(O)O)[C@H](O)C3O)c2n1 (stereo not given in full),scaled lipid accumulation score,[1],0.082
CO/N=C1\C[C@]2(C[C@@H]3C[C@@H](C/C=C(\C)C[C@@H](C)/C=C/C=C4\CO[C@@H]5[C@H](O)C(C)=C[C@@H](C(=O)O3)[C@]45O)O2)O[C@H](/C(C)=C/C(C)C)[C@H]1C,scaled lipid accumulation score,[1],≤ 0
"OC[C@H]1O[C@@H](n2cnc3c(N[C@H]4CCC[C@@H]4O)ncnc32)[C@@H](O)C1O (stereo partly drawn) [Adenosine, N-(2-hydroxycyclopentyl)-, (1S-trans)- [CAS]]",scaled lipid accumulation score,[1],≤ 0
CN(C)CCCC1(c2ccc(F)cc2)OCc2cc(C#N)ccc21 (stereo not given) [Citalopram Hydrobromide],scaled lipid accumulation score,,≤ 0
CN(C)CCC[C@@]1(c2ccc(F)cc2)OCc2cc(C#N)ccc21,scaled lipid accumulation score,[1],0.614
Br.CN(C)CCCC1(c2ccc(F)cc2)OCc2cc(C#N)ccc21 (stereo not given) [Citalopram hydrobromide],scaled lipid accumulation score,[1],0.952 (active)
CN(C)CCC[C@@]1(c2ccc(F)cc2)OCc2cc(C#N)ccc21 [Escitalopram Oxalate],scaled lipid accumulation score,[3],≤ 0
same,scaled lipid accumulation score,[1],0.644
CN(C)CCCC1(c2ccc(F)cc2)OCc2cc(C#N)ccc21 (stereo not given) [Citalopram],scaled lipid accumulation score,[7],0.446 and 0.566
same,scaled lipid accumulation score,[1],0.51
CN(C)CCCC1(c2ccc(F)cc2)OCc2cc(C#N)ccc21 (stereo not given) [Citalopram hydrobromide],scaled lipid accumulation score,[1],0.259 and 0.597
CN(C)CCC[C@@]1(c2ccc(F)cc2)OCc2cc(C#N)ccc21 [Escitalopram],scaled lipid accumulation score,[7],0.197
"CCCCCCCCC#CCC#CCC#CCCCC(=O)O [5,8,11-Eicosatriynoic Acid]",scaled lipid accumulation score,[2],0.059
"CCCCCCCCC#CCC#CCC#CCCCC(=O)O [5,8,11-Eicosatriynoic acid]",scaled lipid accumulation score,[2],≤ -0.021
CCCCCCCCCCCCCCCC(=O)N[C@@H](COP(=O)(O)O)C(=O)O,scaled lipid accumulation score,[2],≤ -0.021
O=C(CCc1ccncc1)NNC(=O)N1Cc2ccccc2Oc2ccc(Cl)cc21,scaled lipid accumulation score,[1],0.105
CN(C)CCC(c1ccc(Cl)cc1)c1ccccn1 (stereo not given) [Chlorpheniramine],scaled lipid accumulation score,[1],≤ 0
CN(C)CCC(c1ccc(Br)cc1)c1ccccn1 (stereo not given) [Brompheniramine hydrogen maleate],scaled lipid accumulation score,[3],0.182
same,scaled lipid accumulation score,[1],0.583
CN(C)CCC(c1ccc(Cl)cc1)c1ccccn1 (stereo not given) [Chlorpheniramine maleate],scaled lipid accumulation score,,0.469
same,scaled lipid accumulation score,library stock concentration: 7.3 mM,0.251
CN(C)CCC(c1ccc(Cl)cc1)c1ccccn1 (stereo not given) [Chlorpheniramine Maleate],scaled lipid accumulation score,[3],0.106
same,scaled lipid accumulation score,[1],≤ 0
CN(C)CCC(c1ccc(Br)cc1)c1ccccn1 (stereo not given) [Brompheniramine maleate],scaled lipid accumulation score,,0.343
same,scaled lipid accumulation score,[1],0.275
CN(C)CC[C@@H](c1ccc(Cl)cc1)c1ccccn1 [Chlorpheniramine (s) maleate],scaled lipid accumulation score,[8],0.181
same,scaled lipid accumulation score,[1],0.005
"CN(C)CCC(c1ccc(Br)cc1)c1ccccn1 (single isomer, unassigned; (+)) [(+)-Brompheniramine maleate]",scaled lipid accumulation score,[1],0.351
CN(C)CC[C@@H](c1ccc(Cl)cc1)c1ccccn1,scaled lipid accumulation score,[1],0.377
CN(C)CCC(c1ccc(Cl)cc1)c1ccccn1.O=C(O)/C=C\C(=O)O (stereo not given),scaled lipid accumulation score,[1],0.891 (active)
CN(C)CC[C@@H](c1ccc(Cl)cc1)c1ccccn1 [Dexchlorpheniramine maleate],scaled lipid accumulation score,[8],≤ 0
CN(C)CCC(c1ccc(Br)cc1)c1ccccn1.O=C(O)/C=C\C(=O)O (stereo not given),scaled lipid accumulation score,[1],0.9 (active)
CCOc1nc2cccc(C(=O)OC(C)OC(=O)OC3CCCCC3)c2n1Cc1ccc(-c2ccccc2-c2nn[nH]n2)cc1 (stereo not given) [Candesartan Cilexetil],scaled lipid accumulation score,[3],≤ 0
same,scaled lipid accumulation score,[1],≤ 0
CCOc1nc2cccc(C(=O)OC(C)OC(=O)OC3CCCCC3)c2n1Cc1ccc(-c2ccccc2-c2nn[nH]n2)cc1 (stereo not given) [Candesartan cilextil],scaled lipid accumulation score,[1],≤ -0.027
"C/C=C/c1ccc(OC)cc1 [Anethole, trans-]",scaled lipid accumulation score,[9],≤ -0.006
C/C=C/c1ccc(OC)cc1 [Anethole],scaled lipid accumulation score,[1],0.104
same,scaled lipid accumulation score,[9],≤ 0
CCCCC/C=C\C\C=C/C=C/C=C/[C@@H](SC[C@H](N)C(=O)O)[C@@H](O)CCCC(=O)O [Leukotriene E4],scaled lipid accumulation score,library stock concentration: 100 uM,0.015
C[C@]1(c2nc3c(C(N)=O)cccc3[nH]2)CCCN1 [Veliparib],scaled lipid accumulation score,[4],0.0075
same,scaled lipid accumulation score,[5],≤ -0.0045
same,scaled lipid accumulation score,[6],≤ -0.0045
same,scaled lipid accumulation score,[1],≤ -0.0045
C[C@]1(c2nc3c(C(N)=O)cccc3[nH]2)CCCN1 [Veliparib (ABT-888)],scaled lipid accumulation score,[3],≤ 0
same,scaled lipid accumulation score,[1],≤ 0
CCCCCCCC/C=C\C/C=C\C/C=C\CCCC(=O)O [Mead acid (20:3 n-9)],scaled lipid accumulation score,[2],0.025
NC(=O)CCC/C=C\C[C@@H]1[C@@H](/C=C/[C@@H](O)CCc2ccccc2)[C@H](O)C[C@@H]1O [17-phenyl trinor Prostaglandin F2.alpha. amide],scaled lipid accumulation score,[2],≤ 0
CS(=O)(=O)CCNCc1ccc(-c2ccc3ncnc(Nc4ccc(OCc5cccc(F)c5)c(Cl)c4)c3c2)o1.Cc1ccc(S(=O)(=O)O)cc1.Cc1ccc(S(=O)(=O)O)cc1 [listing 1 of 2 here],scaled lipid accumulation score,[3],1.36 (active)
same,scaled lipid accumulation score,[1],1.55 (active)
CS(=O)(=O)CCNCc1ccc(-c2ccc3ncnc(Nc4ccc(OCc5cccc(F)c5)c(Cl)c4)c3c2)o1.Cc1ccc(S(=O)(=O)O)cc1.Cc1ccc(S(=O)(=O)O)cc1 [listing 2 of 2 here],scaled lipid accumulation score,[1],1.23 (active)
